Results: PubChem BioAssay
Where “and” joins values, the source holds several entries; their conditions need not be identical. Equal values may be shown once. Calls of active or inactive are those of the source.

Columns and labels:
[1] = E. coli DRC41 culture turbidity changes, primary screen, E. coli filamentation inducer project, strain DRC41, OD650, 48 h (AID 1152);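 also: E. coli MC1000 strain DRC41 lacking acrAB efflux pump and sulA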; details: E. coli DRC41 (acrAB sulA), higher = more signal, called active from +8 up or from −8 down
[2] = small-molecule binders of probe aLefty1, primary screen, biochemical, small-molecule microarray, 635/667 nm fluorescence (AID 1153); details: higher = more signal;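 also: score merges spot fluorescence with signal-to-noise ratio from the scanned slide images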
[3] = PSAC antagonists in infected red cells, primary screen, cell-based, P. falciparum Indochina, OD700, 1 h (AID 1154); details: P. falciparum Indochina infected RBC osmotic lysis, higher = more signal, called active from +8 up or from −8 down
[4] = PSAC antagonists in infected red cells, primary screen, cell-based, P. falciparum Indochina, OD700, 2 h (AID 1155);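 also: lysis reports solute entry through the parasite surface anion channel PSAC; channel blockers reduce lysis of infected cells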; details: P. falciparum Indochina infected erythrocytes, osmotic lysis OD700; higher = more signal, called active from +8 up or from −8 down
[5] = osmotic lysis modulators in infected erythrocytes, primary screen, PSAC antagonist project, cell-based, P. falciparum Indochina, OD700, 3 h (AID 1156); details: higher = more signal, called active from +8 up or from −8 down
[6] = PSAC antagonists in infected red cells, primary screen, cell-based, P. falciparum Indochina, OD700, 18 h (AID 1157); details: P. falciparum Indochina infected erythrocytes, osmotic lysis OD700, 18 h; higher = more signal, called active from +8 up or from −8 down
[7] = modulators of S6 phosphorylation in cells, primary screen, cell-based, A549, cytoblot, luminescence, serum-stimulated (AID 1158); details: A549 phospho-S6 cytoblot, 5 h, higher = more signal;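 also: serum-stimulated A549 lung adenocarcinoma cells; signal is phosphorylated S6 detected by cytoblot immunostaining with HRP secondary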
[8] = target: NADPH oxidase 2 (Homo sapiens) (UniProt P04839); assay: NOX2-dependent H2O2 signal modulators, primary screen, NOX inhibitor project, cell-based, HEK293-NOX2, PMA-stimulated, Amplex Red fluorescence (AID 1159); details: 45 min, higher = more signal, called active from +8 up or from −8 down; also: test concentration not given here
[9] = target: NADPH oxidase 4 (Homo sapiens) (UniProt Q9NPH5); assay: NOX4-dependent H2O2 signal modulators, primary screen, NOX inhibitor project, cell-based, HEK293-NOX4, tetracycline-induced, Amplex Red fluorescence (AID 1160); details: 45 min, higher = more signal, called active from +8 up or from −8 down
[10] = target: NADPH oxidase 5 (Homo sapiens) (UniProt Q96PH1); assay: NOX5-dependent H2O2 signal modulators, primary screen, NOX inhibitor project, cell-based, HEK293-NOX5, Amplex Red fluorescence (AID 1161); details: HEK293-NOX5, ionomycin, 45 min, higher = more signal
[11] = A549 cell viability effects, profiling panel, calcein-AM fluorescence, 48 h, basal (AID 1162); details: higher = more signal; also: test concentration not given here
[12] = adipocyte viability effects, profiling panel, cell-based, 3T3-L1 adipocytes, calcein-AM fluorescence, 48 h, basal (AID 1163); details: 3T3-L1 adipocytes viability, higher = more signal; also: test concentration not given here
[13] = HepG2 cell viability effects, profiling panel, calcein-AM fluorescence, 48 h, basal (AID 1164); details: higher = more signal; also: test concentration not given here
[14] = MM1S cell viability effects, profiling panel, calcein-AM fluorescence, 48 h, basal (AID 1165); details: higher = more signal;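 also: viability of MM1S multiple myeloma cells under basal unstimulated conditions; test concentration not given here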
[15] = basal RPMI8226 viability, no added stimulus, profiling panel, cell-based, calcein-AM fluorescence, 48 h, PK04 Diversity Set (AID 1166); details: RPMI8226 myeloma viability, higher = more signal;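 also: cells grown under basal conditions without added stimulus; test concentration not given here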
[16] = basal HepG2 mitochondrial membrane potential changes, profiling panel, cell-based, JC-1 fluorescence, 24 h, 100 nL compound (AID 1167); details: higher = more signal; also: test concentration not given here
[17] = basal 3T3-L1 adipocyte mitochondrial potential changes, profiling panel, cell-based, JC-1 fluorescence, 3T3-L1 adipocytes, 24 h, 100 nL compound (AID 1168); details: JC-1 mitochondrial fluorescence, higher = more signal, called active from +8 up or from −8 down; also: test concentration not given here
[18] = basal RPMI8226 mitochondrial membrane potential changes, profiling panel, cell-based, JC-1 fluorescence, 24 h, 100 nL compound (AID 1169); details: RPMI8226 myeloma, JC-1 mitochondrial potential fluorescence, higher = more signal; also: test concentration not given here
[19] = basal MM1S mitochondrial membrane potential changes, profiling panel, cell-based, JC-1 fluorescence, 24 h, 100 nL compound (AID 1170); details: higher = more signal; also: test concentration not given here
[20] = A549 lung cancer cell viability effects, profiling panel, resazurin fluorescence, 24 h, PK04 Diversity Set (AID 1171); details: higher = more signal, called active from +8 up or from −8 down; also: test concentration not given here

Chain of NADPH oxidase 2 (Homo sapiens) (P04839 whole entry, looked up): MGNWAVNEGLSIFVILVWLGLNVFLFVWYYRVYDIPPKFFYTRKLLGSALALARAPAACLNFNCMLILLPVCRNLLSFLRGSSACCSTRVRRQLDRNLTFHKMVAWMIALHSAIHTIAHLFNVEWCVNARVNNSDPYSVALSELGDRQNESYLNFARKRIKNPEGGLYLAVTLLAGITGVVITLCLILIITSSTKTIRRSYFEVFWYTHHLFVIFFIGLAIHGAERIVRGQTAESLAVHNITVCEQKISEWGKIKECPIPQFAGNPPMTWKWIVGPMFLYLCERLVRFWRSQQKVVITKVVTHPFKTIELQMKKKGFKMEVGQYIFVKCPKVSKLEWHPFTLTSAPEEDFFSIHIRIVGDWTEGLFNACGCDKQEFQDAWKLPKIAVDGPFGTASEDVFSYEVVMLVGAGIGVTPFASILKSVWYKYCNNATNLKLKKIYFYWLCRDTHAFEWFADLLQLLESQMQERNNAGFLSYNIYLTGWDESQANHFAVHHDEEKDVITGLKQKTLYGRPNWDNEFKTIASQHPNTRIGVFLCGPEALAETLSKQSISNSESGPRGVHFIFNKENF
Chain of NADPH oxidase 4 (Homo sapiens) (Q9NPH5 whole entry, looked up): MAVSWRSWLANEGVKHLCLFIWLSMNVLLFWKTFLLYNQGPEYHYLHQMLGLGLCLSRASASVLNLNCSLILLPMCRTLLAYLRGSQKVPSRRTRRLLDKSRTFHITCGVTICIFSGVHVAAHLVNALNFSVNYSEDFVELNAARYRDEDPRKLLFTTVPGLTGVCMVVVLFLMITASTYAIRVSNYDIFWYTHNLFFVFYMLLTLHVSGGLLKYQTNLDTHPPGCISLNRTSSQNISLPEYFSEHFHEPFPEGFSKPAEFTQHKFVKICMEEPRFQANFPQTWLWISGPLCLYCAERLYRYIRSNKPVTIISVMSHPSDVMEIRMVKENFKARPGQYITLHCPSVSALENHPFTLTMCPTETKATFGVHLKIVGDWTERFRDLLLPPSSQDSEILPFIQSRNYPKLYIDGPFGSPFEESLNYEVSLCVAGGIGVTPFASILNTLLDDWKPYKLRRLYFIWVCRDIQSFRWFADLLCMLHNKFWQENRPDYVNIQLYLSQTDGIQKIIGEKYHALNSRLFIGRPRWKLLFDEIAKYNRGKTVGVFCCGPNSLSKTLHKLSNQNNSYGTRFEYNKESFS
Chain of NADPH oxidase 5 (Homo sapiens) (Q96PH1 whole entry, looked up): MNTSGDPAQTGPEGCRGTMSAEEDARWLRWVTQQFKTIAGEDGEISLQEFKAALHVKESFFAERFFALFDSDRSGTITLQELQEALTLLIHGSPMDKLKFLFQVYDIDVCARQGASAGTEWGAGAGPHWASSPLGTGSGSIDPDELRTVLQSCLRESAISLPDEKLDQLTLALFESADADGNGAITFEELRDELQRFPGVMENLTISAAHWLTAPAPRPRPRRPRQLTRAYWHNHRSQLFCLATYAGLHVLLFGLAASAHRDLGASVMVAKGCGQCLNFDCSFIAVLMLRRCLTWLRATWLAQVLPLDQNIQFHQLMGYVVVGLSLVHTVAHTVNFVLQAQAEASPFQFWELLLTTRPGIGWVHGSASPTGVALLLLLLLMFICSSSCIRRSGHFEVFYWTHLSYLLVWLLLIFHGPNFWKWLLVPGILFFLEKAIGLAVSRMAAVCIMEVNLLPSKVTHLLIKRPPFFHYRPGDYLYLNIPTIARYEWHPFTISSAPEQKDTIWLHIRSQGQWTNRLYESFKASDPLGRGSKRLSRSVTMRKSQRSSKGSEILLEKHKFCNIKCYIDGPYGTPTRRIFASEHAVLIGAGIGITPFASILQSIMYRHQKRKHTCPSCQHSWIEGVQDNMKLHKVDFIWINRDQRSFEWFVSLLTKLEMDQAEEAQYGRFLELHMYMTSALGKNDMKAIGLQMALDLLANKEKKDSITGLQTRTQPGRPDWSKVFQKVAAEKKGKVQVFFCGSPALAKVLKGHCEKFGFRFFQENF

With CC(C)OC(=O)C=C1C[C@@H](c2cccc(C(F)(F)F)c2)O[C@@H](c2cccc(C(F)(F)F)c2)O1 the z-score [1] was -0.599 (inactive) and -0.778 (inactive), the composite z-score [2] was -0.0518 and -0.371 and the z-score [3] was 2.3 (inactive). For the same compound, the z-score [4] was 0.707 (inactive) and 1.02 (inactive), the z-score [5] was 0.192 (inactive) and -0.365 (inactive) and the z-score [6] was 0.613 (inactive) and 0.561 (inactive). The z-score [7] was 0.156 and -0.463, the z-score [8] was -0.112 (inactive) and 0.194 (inactive) and the z-score [9] was -1.2 (inactive) and -0.65 (inactive). For the same compound, the z-score [10] was -1.3 and -0.324, the z-score [11] was 0.133 and 0.343 and the z-score [12] was -0.425 and 0.279. For the same compound, the z-score [13] was 0.957 and 0.258, the z-score [14] was -0.499 and -1 and the z-score [15] was -0.195 and -0.167. For the same compound, the z-score [16] was -0.447 and 0.606, the z-score [17] was 0.297 (inactive) and 0.121 (inactive) and the z-score [18] was -0.897 and -0.238. The z-score [19] was -3.24 and -1.09 and the z-score [20] was 0.308 (inactive) and 1 (inactive).
For C=CCN(Cc1ccccc1)C(=O)C1N(CCCCCCO)C(=O)C2C(C(=O)O)C3C=CC21O3 (stereo not given), the z-score [1] was -0.107 (inactive) and 0.999 (inactive), the composite z-score [2] was -0.0508 and -0.101 and the z-score [3] was 0.506 (inactive) and 0.459 (inactive). For the same compound, the z-score [4] was -0.232 (inactive) and -0.314 (inactive), the z-score [5] was -0.911 (inactive) and -0.362 (inactive) and the z-score [6] was 0.135 (inactive) and 0.161 (inactive). For the same compound, the z-score [7] was -0.276 and 0.27, the z-score [8] was 0.498 (inactive) and 0.0836 (inactive) and the z-score [9] was -0.308 (inactive) and -0.348 (inactive). The z-score [10] was 0.751 and 0.232, the z-score [11] was -0.217 and 0.516 and the z-score [12] was 0.231 and 0.375. For the same compound, the z-score [13] was -0.642 and -0.438, the z-score [14] was -0.184 and -0.0762 and the z-score [15] was 0.462 and 1.64. The z-score [16] was -0.678 and -0.391, the z-score [17] was 0.201 (inactive) and 0.867 (inactive) and the z-score [18] was -0.0429 and 0.0701. For the same compound, the z-score [19] was -0.252 and -0.0839 and the z-score [20] was -0.0083 (inactive) and 0.239 (inactive).
With C=CCN(C(=O)C(c1cccs1)N(C(=O)/C=C\C(=O)O)c1ccc(CCO)cc1)C(C)(C)C (stereo not given) the z-score [1] was 0.381 (inactive) and -0.0974 (inactive), the composite z-score [2] was -0.134 and 0.0355 and the z-score [3] was -0.274 (inactive) and -0.322 (inactive). For the same compound, the z-score [4] was -0.432 (inactive) and 0.0511 (inactive), the z-score [5] was -0.518 (inactive) and -0.338 (inactive) and the z-score [6] was 0.0097 (inactive) and 0.232 (inactive). For the same compound, the z-score [7] was 1.36 and 0.123, the z-score [8] was 0.0507 (inactive) and 0.27 (inactive) and the z-score [9] was -0.86 (inactive) and -0.783 (inactive). For the same compound, the z-score [10] was 0.274 and 0.335, the z-score [11] was -0.392 and -0.51 and the z-score [12] was -0.589 and -1.1. For the same compound, the z-score [13] was -0.0749 and -0.55, the z-score [14] was -1.18 and 0.821 and the z-score [15] was 0.3 and 0.317. For the same compound, the z-score [16] was -0.178 and -0.341, the z-score [17] was 0.529 (inactive) and -0.179 (inactive) and the z-score [18] was 0.185 and 0.0345. For the same compound, the z-score [19] was 0.75 and 0.721 and the z-score [20] was -0.0762 (inactive) and -0.389 (inactive).
In the case of C[C@@H]1CN2[C@@H](CC[C@@H](C)[C@@H]2c2ccc(Br)cc2)C(=O)O1, the z-score [1] is reported as -1.42 (inactive) and 0.0426 (inactive), the composite z-score [2] is reported as 0.0367 and -0.275 and the z-score [3] is reported as 0.169 (inactive) and -0.313 (inactive). For the same compound, the z-score [4] was 0.279 (inactive) and -1.09 (inactive), the z-score [5] was -0.425 (inactive) and -0.16 (inactive) and the z-score [6] was 0.125 (inactive) and -1.18 (inactive). For the same compound, the z-score [7] was -0.0649 and 1.61, the z-score [8] was 1.55 (inactive) and -0.12 (inactive) and the z-score [9] was -1 (inactive) and 0.168 (inactive). For the same compound, the z-score [10] was 0.0337 and 0.614, the z-score [11] was -0.133 and 0.551 and the z-score [12] was 0.706 and 0.0322. The z-score [13] was -0.163 and 0.959, the z-score [14] was 0.248 and 0.391 and the z-score [15] was -0.0928 and 0.767. For the same compound, the z-score [16] was 0.446 and 0.56, the z-score [17] was -0.0606 (inactive) and 0.229 (inactive) and the z-score [18] was 0.05 and 0.203. For the same compound, the z-score [19] was 1.26 and -0.901 and the z-score [20] was 0.131 (inactive) and -1.45 (inactive).
In the case of C[N+](C)(C)CCCCCCNC(=O)[C@H]1C[C@H]2C(=O)N[C@@H](CCCC[N+](C)(C)C)C(=O)N2[C@H]1c1ccc(O)cc1, the z-score [1] is reported as 0.167 (inactive) and 0.234 (inactive), the composite z-score [2] is reported as -0.0523 and -0.127 and the z-score [3] is reported as 0.453 (inactive) and 0.892 (inactive). The z-score [4] was -1.12 (inactive) and 0.591 (inactive), the z-score [5] was -1.11 (inactive) and -2.09 (inactive) and the z-score [6] was -1.46 (inactive) and 0.0065 (inactive). The z-score [7] was 0.0304 and -0.109, the z-score [8] was -1.5 (inactive) and 0.235 (inactive) and the z-score [9] was -0.479 (inactive) and 0.249 (inactive). The z-score [10] was -3.22 and 0.0348, the z-score [11] was -0.512 and 0.597 and the z-score [12] was 0.222 and -0.596. For the same compound, the z-score [13] was -1.45 and -0.367, the z-score [14] was -0.602 and 0.494 and the z-score [15] was -0.149 and -0.0976. The z-score [16] was -1.34 and -0.105, the z-score [17] was 0.913 (inactive) and 0.345 (inactive) and the z-score [18] was -0.169 and 0.432. For the same compound, the z-score [19] was -0.657 and -0.528 and the z-score [20] was -0.673 (inactive) and -0.0771 (inactive).
With C=CCN(Cc1ccccc1)C(=O)C(c1cccs1)N(C(=O)/C=C\C(=O)O)c1ccc(CCO)cc1 (stereo not given) the z-score [1] was 0.906 (inactive) and 0.383 (inactive), the composite z-score [2] was -0.0449 and -0.314 and the z-score [3] was 0.149 (inactive) and -0.674 (inactive). For the same compound, the z-score [4] was -0.36 (inactive) and 0.526 (inactive), the z-score [5] was 0.0823 (inactive) and -0.0781 (inactive) and the z-score [6] was 0.283 (inactive) and 0.306 (inactive). For the same compound, the z-score [7] was 1.84 and 0.284, the z-score [8] was -0.228 (inactive) and -0.269 (inactive) and the z-score [9] was -0.353 (inactive) and -0.512 (inactive). The z-score [10] was -0.0714 and -0.0433, the z-score [11] was -0.636 and -0.0917 and the z-score [12] was 0.0605 and -0.16. The z-score [13] was 0.391 and 0.373, the z-score [14] was 1.49 and 1.81 and the z-score [15] was 0.586 and 0.894. The z-score [16] was 1.26 and 0.706, the z-score [17] was 0.645 (inactive) and 1.1 (inactive) and the z-score [18] was 0.648 and 0.272. The z-score [19] was -1.19 and -0.751 and the z-score [20] was -0.29 (inactive) and -0.14 (inactive).
In the case of CC(C)C(=O)N[C@@H]1CCCN1C(=O)C=Cc1ccccc1, the z-score [1] is reported as 0.214 (inactive), the composite z-score [2] is reported as -0.101 and the z-score [3] is reported as -0.272 (inactive). The z-score [4] was 0.274 (inactive), the z-score [5] was -0.77 (inactive) and the z-score [6] was -0.241 (inactive). The z-score [7] was -0.685, the z-score [8] was -0.457 (inactive) and the z-score [9] was 0.53 (inactive). For the same compound, the z-score [10] was 0.434, the z-score [11] was 0.516 and the z-score [12] was 0.709. The z-score [13] was 0.546, the z-score [14] was 0.391 and the z-score [15] was -0.463. For the same compound, the z-score [16] was -0.201, the z-score [17] was -0.481 (inactive) and the z-score [18] was 0.119. The z-score [19] was 0.304 and the z-score [20] was -0.123 (inactive).
